According to PMC7862700, “An all-to-all approach to the identification of sequence-specific readers for epigenetic DNA modifications on cytosine”:

How the values were obtained:
Test in all cases: DAPPL (digital affinity profiling via proximity ligation, sequencing); 10 mM Tris-HCl pH 7.5, 50 mM NaCl, 1 mM DTT, 4% glycerol, room temperature, 30 min; GST-TFs on glutathione beads, 16-mer random dsDNA library, 0.1% formaldehyde crosslink after washing; high values mean tight binding
FEV = target: T1, FEV (Homo sapiens, UniProt Q99581 1-238); conditions: protein: recombinant; tags: N-terminal GST; dsDNA, one strand shown
T1 sequence: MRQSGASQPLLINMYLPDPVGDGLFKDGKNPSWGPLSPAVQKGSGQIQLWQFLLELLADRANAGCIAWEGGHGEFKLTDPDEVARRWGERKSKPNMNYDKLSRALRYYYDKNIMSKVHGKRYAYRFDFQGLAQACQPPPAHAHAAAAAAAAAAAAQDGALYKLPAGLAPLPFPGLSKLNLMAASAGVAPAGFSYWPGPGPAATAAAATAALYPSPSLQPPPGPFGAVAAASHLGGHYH
Outline: (§1)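 Human transcription factors fused to GST were expressed in yeast, captured on glutathione beads, given DNA barcodes and pooled with a GST-only negative control. Pools were incubated with 200 nmole of a 16-mer random double-stranded DNA library in Tris/NaCl/DTT/glycerol buffer at room temperature for 30 min. They were then washed, crosslinked with 0.1% formaldehyde, proximity-ligated (BsaI/T4 ligase, 1 h, 37 °C), PCR-amplified and sequenced on an Illumina NextSeq500. Binding signal is each 6-mer's read frequency for a factor divided by its frequency for the GST control.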

ETV5 = ETV5 (Homo sapiens, UniProt P41161 1-510); conditions: protein: recombinant; tags: N-terminal GST; dsDNA, one strand shown
Outline: as §1

HSF1 = HSF1 (Homo sapiens, UniProt Q00613 1-529); conditions: protein: recombinant; tags: N-terminal GST; chain copies: 3; dsDNA, one strand shown
Outline: as §1

SPIC = target: T2, SPIC (Homo sapiens, UniProt Q8N5J4 1-248); conditions: protein: recombinant; tags: N-terminal GST; dsDNA, one strand shown
T2 sequence: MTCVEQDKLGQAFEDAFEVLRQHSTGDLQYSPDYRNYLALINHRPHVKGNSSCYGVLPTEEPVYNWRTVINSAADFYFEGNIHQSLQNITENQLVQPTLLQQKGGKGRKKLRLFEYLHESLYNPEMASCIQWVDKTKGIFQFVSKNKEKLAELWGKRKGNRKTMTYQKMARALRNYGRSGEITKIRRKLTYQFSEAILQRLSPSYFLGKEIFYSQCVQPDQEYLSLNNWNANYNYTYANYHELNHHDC
Outline: as §1

ELF4 = ELF4 (Homo sapiens, UniProt Q99607 1-663); conditions: protein: recombinant; tags: N-terminal GST; dsDNA, one strand shown
Outline: as §1

ELK4 = target: T3, ELK4 (Homo sapiens, UniProt P28324-2 1-405); conditions: protein: recombinant; tags: N-terminal GST; dsDNA, one strand shown
T3 sequence: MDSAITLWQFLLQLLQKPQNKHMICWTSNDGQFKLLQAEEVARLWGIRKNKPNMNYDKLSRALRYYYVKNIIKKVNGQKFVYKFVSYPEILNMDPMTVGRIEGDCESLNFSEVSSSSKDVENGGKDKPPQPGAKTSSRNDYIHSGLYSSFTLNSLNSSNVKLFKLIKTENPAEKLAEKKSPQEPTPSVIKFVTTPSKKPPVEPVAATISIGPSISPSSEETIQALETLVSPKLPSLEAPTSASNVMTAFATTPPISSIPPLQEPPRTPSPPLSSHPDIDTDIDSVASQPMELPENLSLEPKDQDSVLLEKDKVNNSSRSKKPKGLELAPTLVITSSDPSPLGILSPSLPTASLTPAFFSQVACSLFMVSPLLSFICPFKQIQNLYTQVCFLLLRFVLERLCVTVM
Outline: as §1

ETV2 = target: T4, ETV2 (Homo sapiens, UniProt O00321 1-342); conditions: protein: recombinant; tags: N-terminal GST; dsDNA, one strand shown
T4 sequence: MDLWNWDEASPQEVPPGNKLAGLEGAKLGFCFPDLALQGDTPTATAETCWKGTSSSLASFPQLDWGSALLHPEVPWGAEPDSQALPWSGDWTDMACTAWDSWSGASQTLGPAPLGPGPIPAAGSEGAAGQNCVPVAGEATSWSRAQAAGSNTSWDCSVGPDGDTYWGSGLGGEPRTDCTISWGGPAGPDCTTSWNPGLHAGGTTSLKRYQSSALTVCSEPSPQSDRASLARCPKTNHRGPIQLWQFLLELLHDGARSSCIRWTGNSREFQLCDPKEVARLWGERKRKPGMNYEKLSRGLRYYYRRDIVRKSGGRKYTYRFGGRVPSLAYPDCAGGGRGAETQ
Outline: as §1

ELF3 = target: T5, ELF3 (Homo sapiens, UniProt P78545 1-371); conditions: protein: recombinant; tags: N-terminal GST; dsDNA, one strand shown
T5 sequence: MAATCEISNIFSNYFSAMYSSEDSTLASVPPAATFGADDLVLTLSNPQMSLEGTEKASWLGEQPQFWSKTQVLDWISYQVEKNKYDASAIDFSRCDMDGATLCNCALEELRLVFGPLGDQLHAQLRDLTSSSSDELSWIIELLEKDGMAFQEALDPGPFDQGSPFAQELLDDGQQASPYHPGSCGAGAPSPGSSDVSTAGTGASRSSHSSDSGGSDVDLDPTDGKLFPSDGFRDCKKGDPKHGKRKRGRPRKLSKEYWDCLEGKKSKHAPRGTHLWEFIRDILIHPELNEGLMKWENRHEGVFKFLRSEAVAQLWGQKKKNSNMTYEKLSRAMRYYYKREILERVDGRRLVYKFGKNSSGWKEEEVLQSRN
Outline: as §1

Sequence of HSF1 (Q00613 whole entry): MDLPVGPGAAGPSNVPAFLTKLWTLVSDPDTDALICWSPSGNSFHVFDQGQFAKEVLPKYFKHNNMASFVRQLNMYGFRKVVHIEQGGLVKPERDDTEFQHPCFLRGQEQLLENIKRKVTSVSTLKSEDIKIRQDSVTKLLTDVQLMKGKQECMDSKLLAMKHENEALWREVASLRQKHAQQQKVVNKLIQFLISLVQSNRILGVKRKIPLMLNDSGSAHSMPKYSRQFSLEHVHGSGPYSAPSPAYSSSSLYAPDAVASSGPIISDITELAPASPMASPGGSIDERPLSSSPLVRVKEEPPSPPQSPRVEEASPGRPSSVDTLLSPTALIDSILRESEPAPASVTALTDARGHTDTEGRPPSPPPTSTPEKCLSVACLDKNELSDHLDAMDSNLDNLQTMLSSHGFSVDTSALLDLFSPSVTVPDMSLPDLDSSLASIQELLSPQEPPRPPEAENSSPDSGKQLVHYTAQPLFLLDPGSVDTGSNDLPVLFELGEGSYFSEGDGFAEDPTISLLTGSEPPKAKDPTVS
Sequence of ETV5 (P41161 whole entry): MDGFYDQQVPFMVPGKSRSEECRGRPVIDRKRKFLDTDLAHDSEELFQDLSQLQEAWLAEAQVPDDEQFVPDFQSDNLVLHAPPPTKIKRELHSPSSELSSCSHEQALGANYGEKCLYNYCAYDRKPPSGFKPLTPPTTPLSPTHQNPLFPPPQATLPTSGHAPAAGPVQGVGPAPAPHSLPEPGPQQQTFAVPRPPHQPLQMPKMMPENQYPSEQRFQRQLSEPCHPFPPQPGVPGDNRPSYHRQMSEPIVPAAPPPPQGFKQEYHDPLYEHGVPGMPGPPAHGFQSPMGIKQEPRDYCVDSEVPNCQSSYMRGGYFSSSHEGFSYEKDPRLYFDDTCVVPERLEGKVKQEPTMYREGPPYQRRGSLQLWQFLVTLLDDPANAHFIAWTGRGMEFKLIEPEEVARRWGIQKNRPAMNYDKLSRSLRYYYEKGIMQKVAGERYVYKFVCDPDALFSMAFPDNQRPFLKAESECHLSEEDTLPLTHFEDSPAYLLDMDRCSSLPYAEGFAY
Sequence of ELF4 (Q99607 whole entry): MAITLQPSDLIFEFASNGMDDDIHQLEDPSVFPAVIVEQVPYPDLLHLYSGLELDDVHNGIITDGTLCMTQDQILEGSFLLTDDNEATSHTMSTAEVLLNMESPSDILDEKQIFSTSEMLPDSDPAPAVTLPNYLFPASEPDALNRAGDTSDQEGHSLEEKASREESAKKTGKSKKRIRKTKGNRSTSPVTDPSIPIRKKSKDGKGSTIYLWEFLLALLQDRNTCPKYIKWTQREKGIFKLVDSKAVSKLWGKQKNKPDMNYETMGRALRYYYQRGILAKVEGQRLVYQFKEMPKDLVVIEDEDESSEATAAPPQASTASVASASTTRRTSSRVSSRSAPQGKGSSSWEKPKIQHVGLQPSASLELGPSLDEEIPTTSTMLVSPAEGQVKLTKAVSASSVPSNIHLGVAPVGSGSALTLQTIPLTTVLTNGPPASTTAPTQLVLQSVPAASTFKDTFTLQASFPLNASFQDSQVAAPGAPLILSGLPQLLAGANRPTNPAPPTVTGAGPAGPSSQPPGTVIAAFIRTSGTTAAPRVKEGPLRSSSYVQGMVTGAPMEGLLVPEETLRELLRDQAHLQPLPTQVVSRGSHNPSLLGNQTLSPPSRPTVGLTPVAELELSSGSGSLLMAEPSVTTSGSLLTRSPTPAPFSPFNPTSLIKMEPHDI

GGTCTT was tested, and the binding signal (FEV) was 1.07 fold enrichment (6-mer frequency, TF over GST control), the binding signal (ETV5) was 1.14 fold enrichment (6-mer frequency, TF over GST control) and the binding signal (HSF1) was 1.05 fold enrichment (6-mer frequency, TF over GST control). The binding signal (SPIC) was 1.02 fold enrichment (6-mer frequency, TF over GST control), the binding signal (ELF4) was 1.15 fold enrichment (6-mer frequency, TF over GST control) and the binding signal (ELK4) was 1.11 fold enrichment (6-mer frequency, TF over GST control). For the same sequence, the binding signal (ETV2) was 1.08 fold enrichment (6-mer frequency, TF over GST control) and the binding signal (ELF3) was 1.04 fold enrichment (6-mer frequency, TF over GST control).
